Measurements as given in PubChem BioAssay.
Activity calls are given as the source filed them. Unless noted, no rule for the calls is given here.

Key:
[1] = resazurin metabolic signal in HepG2 cells – cell-based, resazurin fluorescence, 24 h, PK04 Diversity Set, profiling panel (AID 1172); settings: HepG2 viability, higher = more signal
[2] = budding yeast growth changes without added modifier – OD600, strain BY4716, 24 h, basal condition, primary screen (AID 1173); settings: S. cerevisiae BY4716 growth, OD600, 24 h; higher = more signal, called active from +8 up or from −8 down
[3] = viability profiling in MM1S myeloma cells – cell-based, resazurin fluorescence, basal, 24 h, PK04 Diversity Set, profiling panel (AID 1174); settings: higher = more signal, called active from +8 up or from −8 down;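 also: MM1S multiple myeloma cell line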
[4] = biological target: Dihydroorotate dehydrogenase (quinone), mitochondrial (Plasmodium falciparum (isolate 3D7)) (UniProt Q08210); experiment: inhibition of P. falciparum DHODH – biochemical, C-terminal His tag, absorbance 600 nm, primary screen (AID 1175); settings: PfDHODH enzyme, DCIP absorbance 600 nm; higher = more signal, called active from +8 up or from −8 down;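 also: recombinant parasite enzyme with a five histidine tag at its C terminus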
[5] = inhibition of PAO1 biofilm formation – strain PAO1, LB-PBS medium, absorbance 600 nm, primary screen (AID 1176); settings: P. aeruginosa PAO1 growth/biofilm, A600, 12 h; higher = more signal
[6] = growth modulation of vineyard yeast isolate – strain RM11-1a, OD600, basal, 24 h, primary screen (AID 1177);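 also: cultures grown under basal conditions with no added stressor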; settings: S. cerevisiae RM11-1a growth, OD600, 24 h; higher = more signal, called active from +8 up or from −8 down
[7] = growth of efflux-deficient E. coli DRC39 – strain DRC39, OD650, 24 h, E. coli filamentation inducers, primary screen (AID 1178);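 also: growth measured as culture turbidity by optical density at 650 nm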; settings: E. coli DRC39 acrAB, higher = more signal, called active from +8 up or from −8 down
[8] = growth of efflux-deficient E. coli DRC39 – strain DRC39, OD650, 48 h, E. coli filamentation inducers, primary screen (AID 1179);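 also: screen aims at cell division blockers that make cells filament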; settings: E. coli DRC39 delta-acrAB growth, higher = more signal, called active from +8 up or from −8 down
[9] = viability profiling in RPMI8226 myeloma cells – cell-based, resazurin fluorescence, basal, 24 h, PK04 Diversity Set, profiling panel (AID 1180); settings: higher = more signal;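 also: RPMI8826 multiple myeloma cell line at 5000 cells per well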
[10] = biological target: E3 ubiquitin-protein ligase XIAP (Homo sapiens) (UniProt P98170); experiment: small molecules binding XIAP protein – biophysical, small-molecule microarray, fluorescence 635 nm, primary screen (AID 1181); settings: higher = more signal;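 also: score merges 667 nm emission and signal to noise over triplicate slides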
[11] = tested on: XIP peptide (Xip251-270) binding; experiment: XIP fragment 251-270 binding compounds – biochemical, small-molecule microarray, fluorescence 635/667 nm, 0.1 µg/mL protein, primary screen (AID 1182); settings: fluorescent protein binding, 635 nm, higher = more signal, called active from +8 up or from −8 down
XIP peptide (Xip251-270) = experiment: compounds binding XIP fragment 251-270 – biochemical, small-molecule microarray, fluorescence 635/667 nm, 0.5 µg/mL protein, primary screen (AID 1183); settings: fluorescence 635 nm, higher = more signal
[12] = blood-stage malaria parasite viability loss – strain 3D7, DAPI fluorescence, 100 nL, primary screen (AID 1184);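 also: parasites grown inside human red blood cells in medium with human serum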; settings: P. falciparum 3D7 growth, 3 d, higher = more signal
[13] = biological target: Homeobox protein Hox-A13 (Mus musculus) (UniProt Q62424); experiment: disruptors of Hoxa13 oligonucleotide interaction – biochemical, fluorescence polarization, labeled oligonucleotide, primary screen (AID 1185); settings: Hoxa13:DNA binding, 15 min, higher = more signal, called active from +8 up or from −8 down
[14] = blockers of DNA damage checkpoint Chk1 activation – imaging, HeLa, hydroxyurea, phospho-Chk1 antibody, percent positive cells, primary screen (AID 1186); settings: hydroxyurea-induced phospho-Chk1 immunofluorescence imaging, higher = more signal
[15] = blockers of DNA damage checkpoint Chk1 activation – imaging, HeLa, hydroxyurea, phospho-Chk1 nuclear intensity, primary screen (AID 1187); settings: hydroxyurea-induced phospho-Chk1 immunofluorescence imaging, higher = more signal

Chain of Homeobox protein Hox-A13 (Mus musculus) (Q62424 whole entry, looked up): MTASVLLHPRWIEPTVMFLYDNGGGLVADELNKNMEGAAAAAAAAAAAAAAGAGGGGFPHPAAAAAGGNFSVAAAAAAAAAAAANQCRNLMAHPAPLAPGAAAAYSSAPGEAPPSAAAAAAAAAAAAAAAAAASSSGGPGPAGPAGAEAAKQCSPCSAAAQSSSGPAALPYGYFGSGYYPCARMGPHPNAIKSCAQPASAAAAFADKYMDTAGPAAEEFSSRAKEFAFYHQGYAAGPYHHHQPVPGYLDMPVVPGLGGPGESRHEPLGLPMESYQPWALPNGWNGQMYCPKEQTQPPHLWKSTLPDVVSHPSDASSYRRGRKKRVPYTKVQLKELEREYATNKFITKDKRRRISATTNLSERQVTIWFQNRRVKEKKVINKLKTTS
Chain of Dihydroorotate dehydrogenase (quinone), mitochondrial (Plasmodium falciparum (isolate 3D7)) (Q08210 whole entry, looked up): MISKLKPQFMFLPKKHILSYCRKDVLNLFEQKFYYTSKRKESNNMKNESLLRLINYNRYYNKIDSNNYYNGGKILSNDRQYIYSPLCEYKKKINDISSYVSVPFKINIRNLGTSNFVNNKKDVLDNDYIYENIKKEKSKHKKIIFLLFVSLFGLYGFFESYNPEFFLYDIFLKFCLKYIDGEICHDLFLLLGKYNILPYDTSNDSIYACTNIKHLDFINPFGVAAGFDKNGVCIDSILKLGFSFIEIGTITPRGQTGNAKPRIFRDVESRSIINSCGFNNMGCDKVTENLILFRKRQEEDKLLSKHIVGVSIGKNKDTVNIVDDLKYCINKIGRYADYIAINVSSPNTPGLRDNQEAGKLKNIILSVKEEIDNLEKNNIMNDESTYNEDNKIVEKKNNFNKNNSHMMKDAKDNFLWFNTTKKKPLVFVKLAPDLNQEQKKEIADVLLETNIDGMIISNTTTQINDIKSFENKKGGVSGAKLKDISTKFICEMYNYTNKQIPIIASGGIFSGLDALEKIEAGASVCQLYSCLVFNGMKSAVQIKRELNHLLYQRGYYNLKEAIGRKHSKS
Chain of E3 ubiquitin-protein ligase XIAP (Homo sapiens) (P98170 whole entry, looked up, the tested form may be a part): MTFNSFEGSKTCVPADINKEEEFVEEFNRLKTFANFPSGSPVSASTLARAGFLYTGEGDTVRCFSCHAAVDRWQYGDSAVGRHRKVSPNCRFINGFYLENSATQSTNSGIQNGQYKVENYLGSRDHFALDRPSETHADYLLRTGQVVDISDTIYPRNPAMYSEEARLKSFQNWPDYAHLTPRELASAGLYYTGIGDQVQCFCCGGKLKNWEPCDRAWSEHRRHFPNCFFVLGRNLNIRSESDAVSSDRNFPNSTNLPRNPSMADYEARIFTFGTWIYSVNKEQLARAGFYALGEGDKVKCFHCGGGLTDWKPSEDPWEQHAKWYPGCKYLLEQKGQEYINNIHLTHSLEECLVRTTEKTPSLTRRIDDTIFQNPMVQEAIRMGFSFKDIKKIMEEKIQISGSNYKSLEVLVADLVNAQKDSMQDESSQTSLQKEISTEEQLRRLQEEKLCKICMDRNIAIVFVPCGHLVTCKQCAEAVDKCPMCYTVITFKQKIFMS

Row | Compound | z-score [1] | z-score [2] | z-score [3] | composite z-score [4] | z-score [5] | z-score [6] | z-score [7] | z-score [8] | z-score [9] | composite z-score [10] | composite z-score [11] | composite z-score (XIP peptide (Xip251-270)) | z-score [12] | z-score [13] | z-score [14] | z-score [15]
1 | COc1ccc([C@H]2OC[C@@H]3CC4(CC=CC4)C(=O)N32)cc1 | -0.876 | -0.897 (inactive) | 0.305 (inactive) | -0.177 (inactive) | -0.0634 (inactive) | 0.504 (inactive) | -0.632 (inactive) | -0.688 (inactive) | 0.012 | -0.0118 | -0.302 (inactive) | 0.345 | 0.301 | -0.0645 (inactive) | 0.0257 (inactive) | -0.452 (inactive)
2 | COc1ccc(C(=O)O[C@H]2CC[C@]3(C)C4=C(CCC3C2(C)C)[C@]2(C)CC[C@H]([C@H](C)CCCC(C)C)[C@@]2(C)CC4)cc1 (stereo partly drawn) | 1.09 | 1.77 (inactive) | 0.873 (inactive) | -1.74 (inactive) | 0.814 (inactive) | -1.09 (inactive) | 1.25 (inactive) | 1.11 (inactive) | 1.37 | -0.142 | -0.674 (inactive) | 0.0738 | 0.148 | -1.08 (inactive) | -0.975 (inactive) | -1.15 (inactive)
3 | C=CCC(OC(C)=O)[C@@H]1[C@@H](N(Cc2ccc(-c3ccccc3)cc2)C(=O)Cc2ccc(F)cc2)c2cc(OCCCO)ccc2N1C(=O)c1ccc(-c2ccccc2)cc1 (stereo partly drawn) | 1.27 | -1.65 (inactive) | 1.4 (inactive) | -1.46 (inactive) | -0.124 (inactive) | -1.34 (inactive) | 0.904 (inactive) | 1.6 (inactive) | 1.48 | -0.296 | -0.142 (inactive) | 0.166 | -1.9 | -0.778 (inactive) | -0.517 (inactive) | -0.285 (inactive)
4 | O=C(NCc1ccc(F)cc1)[C@H]1C[C@H]2C(=O)N[C@@H](Cc3ccccc3)C(=O)N2[C@H]1c1ccc(O)cc1 | -0.354 | 1.41 (inactive) | 0.396 (inactive) | -0.0513 (inactive) | -0.0185 (inactive) | 1.23 (inactive) | 0.222 (inactive) | -0.324 (inactive) | 0.512 | -0.224 | 0.114 (inactive) | 0.832 | -0.237 | -1.6 (inactive) | -0.762 (inactive) | -0.352 (inactive)
5 | COC(=O)[C@@]1(Cc2ccccc2)[C@H]2c3cc(C(=O)N4CCCC4)n(Cc4nc5ccccc5[nH]4)c3C[C@H]2CN1C(=O)c1ccccc1 | -0.415 | 1.22 (inactive) | -1.66 (inactive) | 0.374 (inactive) | 0.687 (inactive) | 0.759 (inactive) | -0.538 (inactive) | -1.1 (inactive) | -1.3 | 0.119 | 1.33 (inactive) | 0.213 | -1.65 | -3.97 (inactive) | -1.01 (inactive) | -0.881 (inactive)
6 | CN(C)CCCNC(=O)[C@@]1(C)c2ccccc2C(=O)N(Cc2cc(F)cc(C(F)(F)F)c2)[C@H]1c1ccc(CO)cc1 | 0.101 | -0.84 (inactive) | 0.079 (inactive) | -0.478 (inactive) | 0.264 (inactive) | -1.11 (inactive) | 0.706 (inactive) | -0.175 (inactive) | -0.406 | -0.0079 | -0.55 (inactive) | -0.114 | -0.809 | -2.15 (inactive) | 0.0595 (inactive) | 0.121 (inactive)
7 | O=C1[C@H]2C=C(Br)[C@H](C[C@@H]2c2ccccc2)[C@@]12CO2 | -0.25 | -7.98 (inactive) | -0.727 (inactive) | 0.402 (inactive) | -0.14 (inactive) | -0.13 (inactive) | -1.29 (inactive) | -1.58 (inactive) | -0.579 | -0.228 | 0.122 (inactive) | 0.31 | -0.391 | -1.29 (inactive) | -0.155 (inactive) | -0.0519 (inactive)
8 | COc1ccc(CCN2C(=O)[C@@]3(Cc4ccccc42)c2ccccc2C(=O)N(Cc2ccccc2C(F)(F)F)[C@H]3c2ccc(CO)cc2)cc1 | -0.104 | 0.512 (inactive) | 0.35 (inactive) | -21.6 (active) | 0.31 (inactive) | -0.443 (inactive) | -0.0813 (inactive) | -0.374 (inactive) | -0.816 | -0.0102 | -0.223 (inactive) | 0.146 | -1.18 | 0.869 (inactive) | -0.389 (inactive) | -0.826 (inactive)
9 | COCCOC(=O)N1C(=O)[C@@]2(c3cc(C#Cc4ccc(OC)cc4)ccc31)[C@H](c1ccccc1OCCO)N1[C@H](c3ccccc3)[C@H](c3ccccc3)OC(=O)[C@H]1[C@@H]2C(=O)N1CCN(c2ncccn2)CC1 | 0.214 | 2.12 (inactive) | -0.539 (inactive) | 0.478 (inactive) | 1.64 (inactive) | 3.89 (inactive) | 0.0722 (inactive) | 0.857 (inactive) | 0.0636 | 0.397 | -0.349 (inactive) | 0.59 | -1.86 | 0.484 (inactive) | 0.0768 (inactive) | 0.273 (inactive)
10 | O=C1O[C@H](c2ccccc2)[C@H](c2ccccc2)N2[C@H]1[C@@H](C(=O)NC[C@H](O)c1ccccc1)[C@]1(C(=O)Nc3ccccc31)[C@H]2c1ccc(OCCO)cc1 | 0.293 | 1.3 (inactive) | -2.05 (inactive) | 0.0379 (inactive) | 4.04 (inactive) | 3.05 (inactive) | 0.0797 (inactive) | 0.0403 (inactive) | -3.16 | -0.0272 | 0.674 (inactive) | 0.809 | 0.249 | -5.01 (inactive) | -0.0282 (inactive) | 0.177 (inactive)
11 | CCOC(=O)C[C@H]1[C@H](OC(=O)Cc2ccc3c(c2)OCO3)[C@@H](NC(=O)c2ccc(-c3ccccc3)cc2)c2cc(OCCCO)ccc2N1C(=O)c1ccc2ccccc2n1 | 0.138 | -2.85 (inactive) | 0.878 (inactive) | -2.91 (inactive) | -0.906 (inactive) | -1.63 (inactive) | 1.26 (inactive) | 0.455 (inactive) | 0.356 | -0.102 | -0.458 (inactive) | 0.447 | -2.38 | -1.61 (inactive) | 0.455 (inactive) | 0.46 (inactive)
12 | CN1C(=O)C2C=CC(C(O)c3cccs3)N(Nc3ccccc3)C2C1=O (stereo not drawn) | -0.698 | 0.702 (inactive) | -0.861 (inactive) | -0.607 (inactive) | 0.847 (inactive) | -0.0337 (inactive) | -0.947 (inactive) | -0.724 (inactive) | -1.15 | 0.311 | 0.193 (inactive) | 0.356 | 0.376 | -1.14 (inactive) | 0.482 (inactive) | 0.35 (inactive)
13 | COc1ccc(C(O)C2C=CC3C(=O)N(c4ccccc4)C(=O)C3N2Nc2ccc(C(C)C)cc2)cc1OCc1ccccc1 (stereo not drawn) | -0.217 | -1.78 (inactive) | -0.0284 (inactive) | 0.785 (inactive) | 2.33 (inactive) | 0.165 (inactive) | -1.91 (inactive) | -1.38 (inactive) | -0.291 | -0.0535 | 0.658 (inactive) | 0.8 | 0.1 | -0.47 (inactive) | -0.309 (inactive) | -0.472 (inactive)
14 | COc1cc2c(cc1OC)CN(C(=O)[C@H]1[C@@H]3C(=O)O[C@@H](c4ccccc4)[C@@H](c4ccccc4)N3[C@@H](c3ccc(O)cc3)[C@]13C(=O)Nc1ccc(C#CCNC(N)=O)cc13)CC2 | 0.543 | 0.16 (inactive) | 0.187 (inactive) | -2.16 (inactive) | 0.305 (inactive) | 0.0092 (inactive) | 0.537 (inactive) | 0.0455 (inactive) | 0.592 | -0.202 | -0.564 (inactive) | 0.497 | -0.599 | -1.24 (inactive) | -0.192 (inactive) | -0.245 (inactive)
15 | [N-]=[N+]=NCc1ccccc1C[C@@]1(C(=O)NCC(O)CO)N=C(c2ccc(OCCCO)cc2)O[C@@H]1c1ccccc1N=[N+]=[N-] (stereo partly drawn) | -2.35 | -0.927 (inactive) | -2.87 (inactive) | 2.22 (inactive) | 1.35 (inactive) | 0.977 (inactive) | 0.707 (inactive) | -0.506 (inactive) | -2.85 | 0.1 | 1.78 (inactive) | 0.384 | -2.37 | -1.72 (inactive) | -0.0225 (inactive) | 0.105 (inactive)
16 | CC(=O)NCCCC[C@@H]1NC(=O)[C@@H]2C[C@H](C(=O)NCCCCCCNC(=O)CS)[C@H](c3cccc(OCCO)c3)N2C1=O | -0.396 | 0.174 (inactive) | -0.449 (inactive) | -0.424 (inactive) | 0.752 (inactive) | -0.407 (inactive) | 0.293 (inactive) | 0.367 (inactive) | -1.05 | -0.0791 | 0.732 (inactive) | 0.669 | -0.523 | -4.5 (inactive) | -0.223 (inactive) | -0.0198 (inactive)
17 | O=C1NCC(=O)N2[C@@H]1C[C@@H](C(=O)O)[C@H]2c1cccc(OCCO)c1 | 0.0195 | -0.816 (inactive) | -0.159 (inactive) | 0.97 (inactive) | -0.53 (inactive) | 0.569 (inactive) | -0.151 (inactive) | 0.524 (inactive) | -0.828 | 3.93 | 6.39 (inactive) | 1.02 | 0.0934 | -1.39 (inactive) | -0.467 (inactive) | -0.367 (inactive)
18 | CCCC=C(CCC)[C@@H](NC(=O)Oc1ccc(F)cc1)c1ccc(C(=O)OC)cc1 | 1.01 | 1.21 (inactive) | 0.0374 (inactive) | 0.58 (inactive) | 0.535 (inactive) | 1.2 (inactive) | -0.0379 (inactive) | 0.0821 (inactive) | -1.94 | 0.248 | 0.814 (inactive) | 0.302 | -0.476 | -0.734 (inactive) | 0.239 (inactive) | 0.34 (inactive)
